Measured values as given in PubChem BioAssay (NCI).
The panel holds about 83,000 compounds, 20% with a hit somewhere; the sample as a whole holds those more often.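 Cell lines were cultured in 96-well plates, exposed to a single compound concentration, and assessed for percent growth 48 hours later.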 The source made the active and inactive calls. The calls were made as follows: active = growth percent below 10; inactive = the rest.

What was measured:
Assay in all cases: NCI-60 one-dose screen, 48 h (100 = growth as untreated, 0 = no growth, -100 = all killed)
Details in all cases: 10 µM unless noted
[1] = system: NCI-H23 lung
[2] = system: NCI-H226 lung
[3] = system: NCI-H322M lung
[4] = system: HOP-62 NSCLC
[5] = system: NCI-H460 lung
[6] = system: HOP-92 NSCLC
[7] = system: NCI-H522 lung
[8] = system: A549/ATCC NSCLC
[9] = system: 786-0 renal
[10] = system: COLO 205 colon
[11] = system: DU-145 prostate
[12] = system: K-562 leukemia
[13] = system: MALME-3M melanoma
[14] = system: MDA-MB-231 breast
[15] = system: RXF 393 renal
[16] = system: SF-268 CNS
[17] = system: SF-295 CNS
[18] = system: SF-539 CNS
[19] = system: UACC-257 melanoma
[20] = system: M14 melanoma

Measured: growth

CCN(CC)CCNC(=O)c1c(C)[nH]c(/C=C2\C(=O)Nc3ccc(F)cc32)c1C
active: [5] 1.9% | [7] -46% | [8] 0.0489% | [9] -63.8% | [10] -80.3% | [12] -22.3% | [13] -82.6% | [14] 0.117% | [15] -71.4% | [18] -88.8% | [19] -40.4% | [20] -77%
inactive: [1] 21.4% | [2] 51.1% | [3] 31.4% | [4] 26% | [6] 30.3% | [11] 33.2% | [16] 39.6% | [17] 67.3%

Cc1cc(C(=O)Nc2cc(Oc3ccc4nc(NC(=O)C5CC5)cn4n3)ccc2C)n(C)n1
inactive: [1] 24.7% | [2] 43.3% | [3] 15.8% | [4] 14.4% | [5] 18.9% | [7] 14.1% | [8] 11% | [9] 51.9% | [11] 54.3% | [14] 21.9% | [16] 40.9% | [17] 52.5%
active: [6] -25.6% | [10] -27.2% | [12] 7.79% | [13] -5.45% | [15] -15.1% | [18] 3.9% | [19] -29% | [20] -8.27%

CN1CCN(c2ccc(OC(F)(F)F)c(Nc3ncc4c(n3)-c3c(c(C(N)=O)nn3CCO)CC4)c2)CC1
inactive: [1] 26% | [2] 57.8% | [3] 58.1% | [6] 25.8% | [9] 17% | [11] 10.2% | [13] 83.6% | [14] 32.1% | [15] 32.9% | [16] 35.6% | [17] 33.4% | [19] 47.6% | [20] 10.2%
active: [4] 5.17% | [5] 5.8% | [7] -22% | [8] 9.12% | [10] -15.4% | [12] 8.71% | [18] 3.87%

C=CC(=O)N1CCC(Oc2cc3c(Nc4ccc(Cl)c(Cl)c4F)ncnc3cc2OC)CC1
inactive: [1] 23.2% | [2] 34.9% | [3] 12.2% | [4] 18.4% | [5] 39.3% | [8] 15.7% | [9] 23.2% | [10] 15% | [11] 24.2% | [12] 12.6% | [13] 60.9% | [14] 17.3% | [17] 15.9% | [19] 24.4% | [20] 28.8%
active: [6] -29.7% | [7] -49.3% | [15] -46.6% | [16] 8.38% | [18] -8.55%

CCc1nc(C(N)=O)c(Nc2ccc(N3CCC(N4CCN(C)CC4)CC3)c(OC)c2)nc1NC1CCOCC1
inactive: [1] 32.5% | [2] 38.2% | [3] 43.3% | [4] 16.9% | [5] 17.2% | [8] 12.4% | [9] 10.2% | [11] 45.1% | [12] 16.1% | [13] 52.4% | [14] 20.3% | [16] 38.3% | [17] 12.8% | [19] 40.5% | [20] 15.2%
active: [6] -25.2% | [7] 1.52% | [10] -46.5% | [15] -92.9% | [18] -78.3%

C#Cc1cccc(Nc2ncnc3cc(OC)c(OCCCCCCC(=O)NO)cc23)c1
active: [1] -31.4% | [2] -10.9% | [3] -8.88% | [4] -37.5% | [5] 1.24% | [6] -26.4% | [7] -58.2% | [8] -32.8% | [9] -15.4% | [10] -65% | [11] 0.81% | [12] 5.48% | [13] 2.19% | [14] -16.8% | [15] -49.5% | [16] -3.98% | [17] -53.6% | [18] -1.18% | [19] -47.3% | [20] 2.66%

Cc1ccc(N)cc1CN1C(=O)c2ccccc2C1=O
inactive: [1] 105% | [2] 93.1% | [3] 104% | [4] 97.1% | [5] 105% | [6] 86.9% | [7] 58.5% | [8] 105% | [9] 98.5% | [10] 105% | [11] 105% | [12] 105% | [13] 101% | [14] 106% | [15] 102% | [16] 121% | [17] 118% | [18] 107% | [19] 100% | [20] 96.9%
